Tested on: LXRb:RXRa (NR concentration 270 nM, RXRa partner concentration 90 nM)
Assay: PBM binding z-score (relative to random genomic background probes); higher = stronger binding; sequences stand for … in GC…GCGATTGACAGCGTAGAATGAAGG
Procedure, shortened: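 Binding buffer was PBS pH 7.4 with 2% milk, 0.02% Triton X-100, 1 mM DTT, 0.2 mg/mL BSA and 0.4 mg/ml salmon testes DNA. In it, ligand-free nuclear receptor dimers were incubated 1 h on custom Agilent 4×180K protein-binding microarrays carrying double-stranded probes. Antibodies against each partner (one per run) detected binding, and z-scores were calculated against random background probes after regression normalization of scanned fluorescence.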

Sequence | PBM binding z-score
AGAATCAGGTTATTAAGATCAGGGAATTGCGGTC | 0.473
TCGAGTAGGTTAGGGGTATTCAGAATGGCGTCGA | 1.01
CCTACTGGGCCCTTCAGAGGTCATTGATCATATG | 3.34
GAGACTGGGGCAAAGCAGGTTACCATAAGGTTGG | 0.677
CCCACTGGGCCACGAAAGGTCATTGATTCAGTGA | 4.22
CCAGACAGGTGAGAAGGTCACTCAGCCTCGATTA | 2.7
ATCGAAAGCTCGTGAGGTGAGTATACAGAAAGGC | -0.546
TCTAGTTGGTCAAAGGTCACACATTCGAAATGCG | 5.35
TAGCGTAGGTCAGATCGGGCCAGTATACGCTATA | 0.809
TCTGGTAGATCAAAGGTTAAGAAAGCCGAAGCCT | 2.08
CGTCCAAGGTCAAGGTCAGTCAAAGAGACTCGAA | 4.85
TCATATAGGTAAAGGTGAAAGTCGAACGATATGA | 1.05
ACAGACAGGTGAGTGAAGGCAACTCAGCTGGACG | -0.733
AGAATGAGGTTATTAAGCTCAGGGAATTGCGGTC | 0.747
CGTCCAAGGTAAGCAGGTCAGTGAAAGCGACGTG | 0.018
ACTAGTTTGTCAGCTGAGGTCACACACAATTCGG | 3.67
TCTTGTAGATCAGCAGGTTCAGAAAGCTGGCCAA | 0.265
ACAGACAGGTGAGTGAAGGAAACTCAGCTGGACG | -0.792
TCTTGTAGATCAAAAGAGGTTAAGAAAGTGCGCT | 1.66
TTACCGAGGTGAAGGTCGTTGATCCCTCTGTAGA | 1.71

Sequence | PBM binding z-score
CCGAGTAGGTTATGAGGCATTCAGGCAACGGTGA | -0.158
CGAACTAGGTCATGCAGGACAGTGAATACATTGA | 1.88
CGTCCAAGGTGAGAGAGGTCAGTGAATGCCGAGT | 2.05
ACACGGAGGACAAAGGTCAGAGCTACGCCAGTGA | 3.36
AGTCAAAGTTCGTCTAGGTAACGTAAGATATGCT | 0.787
AAAACAGGGTCACTAGGCCAGAGTAGGTACGAAT | 4
ACAGACAGGTGAGTGAAGGTAATTCAGCTGGACG | -0.196
ATCTCTAGGTAACCAAGTTCAATGAATGCCGAAC | 1.34
GGAACGAGGGCAAGTTGATAGCGGAGTTTGATGG | 0.246
ACCATTAGTTGAGACGAGGGCAACCGATAGGTTG | 0.214
ATATGTAGGTTATCGGTTCATTCAGTTTGCGCAT | 1.71
AGAATGAGGTTAAGAACAGGGAAACAGAATACAT | 1.87
TCTCGGAGGCCACGAAAGGTCAGAGCTCGACATC | 3.63
TCTAGTTGGTCAAAGGTCATACACTCGAAATGCG | 5.62
CTAACTAGGTCAAGGACAGTGAATCTCCGCACGC | 1.58
TTGCCTAGGTCAGATCGGGCCAGTATACGCTATA | 0.692
ACTACTTGGTCAGCTGAGGTCACACACAATTCGG | 3.97
CGTCCAAGGTCAGCAAGTCAGTGAAAGCGACGTG | 2.02
CCTTTCGGGTCACGAGGTTATAGCACGACGAGCG | 4.2
CGTCAAAATTCAACTAAGGTAACGTAAAGCACGC | 0.543
